The record followed here is PMC7862700, “An all-to-all approach to the identification of sequence-specific readers for epigenetic DNA modifications on cytosine”.

Holding throughout (test): DAPPL (digital affinity profiling via proximity ligation, sequencing); 10 mM Tris-HCl pH 7.5, 50 mM NaCl, 1 mM DTT, 4% glycerol, room temperature, 30 min; GST-TFs on glutathione beads, 16-mer random dsDNA library, 0.1% formaldehyde crosslink after washing; high values mean tight binding
Common to all, as to settings: protein: recombinant; tags: N-terminal GST; dsDNA, one strand shown

One assay has as its target T1, ETV3L (Homo sapiens, UniProt Q6ZN32 1-361).
T1 sequence: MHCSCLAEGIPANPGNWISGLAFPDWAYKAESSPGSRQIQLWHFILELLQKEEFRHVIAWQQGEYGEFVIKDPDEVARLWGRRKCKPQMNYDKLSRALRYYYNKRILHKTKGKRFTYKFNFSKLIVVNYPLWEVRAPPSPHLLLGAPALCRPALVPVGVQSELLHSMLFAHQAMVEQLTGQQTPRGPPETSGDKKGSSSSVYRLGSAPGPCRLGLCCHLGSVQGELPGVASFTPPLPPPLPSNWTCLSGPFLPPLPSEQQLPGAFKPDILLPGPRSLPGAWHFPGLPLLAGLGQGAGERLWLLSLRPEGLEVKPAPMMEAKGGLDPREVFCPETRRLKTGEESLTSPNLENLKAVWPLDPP
In a few lines: (§1)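 In yeast, human transcription factors were expressed with a GST fusion, then pulled down on glutathione beads and given DNA barcodes. Pooled with a tag-only sample, they were exposed to 200 nmole of a 16-mer random double-stranded DNA library (Tris/NaCl/DTT/glycerol buffer, room temperature, 30 min), washed, crosslinked with 0.1% formaldehyde, proximity-ligated using BsaI/T4 ligase for 1 h at 37 °C, PCR-amplified and read on an Illumina NextSeq500. Each hexamer's frequency of reads for a factor, divided by the matching frequency for the tag-only sample, gives the binding signal.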

For the next assay, the target named is T2, ETS2 (Homo sapiens, UniProt P15036 1-469).
T2 sequence: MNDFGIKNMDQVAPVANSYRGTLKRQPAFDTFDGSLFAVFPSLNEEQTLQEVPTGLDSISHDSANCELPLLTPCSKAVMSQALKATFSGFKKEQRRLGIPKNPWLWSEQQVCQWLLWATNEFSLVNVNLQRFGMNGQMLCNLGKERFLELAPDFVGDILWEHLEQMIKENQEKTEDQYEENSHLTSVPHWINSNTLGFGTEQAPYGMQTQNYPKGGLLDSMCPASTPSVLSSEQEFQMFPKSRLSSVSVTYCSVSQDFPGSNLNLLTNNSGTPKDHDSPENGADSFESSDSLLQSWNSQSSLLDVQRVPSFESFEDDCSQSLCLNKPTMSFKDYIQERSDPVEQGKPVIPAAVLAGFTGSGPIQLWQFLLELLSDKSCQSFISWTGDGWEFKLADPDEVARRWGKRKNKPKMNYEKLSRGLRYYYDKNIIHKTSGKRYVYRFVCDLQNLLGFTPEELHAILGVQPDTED
In a few lines: as §1

Another assay addresses T3, SPDEF (Homo sapiens, UniProt O95238 1-335).
T3 sequence: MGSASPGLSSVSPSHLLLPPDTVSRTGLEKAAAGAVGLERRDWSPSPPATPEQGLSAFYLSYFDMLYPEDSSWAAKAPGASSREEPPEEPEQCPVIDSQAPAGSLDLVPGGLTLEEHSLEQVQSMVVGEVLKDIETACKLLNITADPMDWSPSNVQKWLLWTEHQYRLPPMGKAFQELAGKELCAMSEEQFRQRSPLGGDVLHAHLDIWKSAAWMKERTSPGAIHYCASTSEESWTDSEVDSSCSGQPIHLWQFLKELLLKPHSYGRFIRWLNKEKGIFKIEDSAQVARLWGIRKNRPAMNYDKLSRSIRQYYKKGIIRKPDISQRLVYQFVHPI
In a few lines: as §1

The target in the next assay is T4, ETV7 (Homo sapiens, UniProt Q9Y603 1-341).
T4 sequence: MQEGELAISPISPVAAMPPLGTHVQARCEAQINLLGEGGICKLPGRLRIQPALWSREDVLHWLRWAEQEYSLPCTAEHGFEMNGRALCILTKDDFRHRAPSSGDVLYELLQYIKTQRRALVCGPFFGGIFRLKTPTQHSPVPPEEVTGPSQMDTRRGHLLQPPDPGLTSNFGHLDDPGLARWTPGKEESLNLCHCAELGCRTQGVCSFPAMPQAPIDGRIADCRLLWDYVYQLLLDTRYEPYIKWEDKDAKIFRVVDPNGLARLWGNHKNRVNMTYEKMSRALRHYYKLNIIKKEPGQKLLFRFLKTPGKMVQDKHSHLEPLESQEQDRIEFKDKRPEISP
In a few lines:
as §1

A further assay addresses T5, ELF5 (Homo sapiens, UniProt Q9UKW6-2 1-255).
T5 sequence: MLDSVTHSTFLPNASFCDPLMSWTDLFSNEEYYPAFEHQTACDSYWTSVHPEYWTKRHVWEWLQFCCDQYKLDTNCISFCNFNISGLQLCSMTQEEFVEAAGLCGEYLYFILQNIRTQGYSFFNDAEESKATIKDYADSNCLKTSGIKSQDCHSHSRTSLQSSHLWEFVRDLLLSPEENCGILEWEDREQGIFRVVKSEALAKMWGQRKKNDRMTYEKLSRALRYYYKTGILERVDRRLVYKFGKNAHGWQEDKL
The gist of the method: as §1

The next assay deals with T6, ETV3 (Homo sapiens, UniProt P41162-2 1-143).
T6 sequence: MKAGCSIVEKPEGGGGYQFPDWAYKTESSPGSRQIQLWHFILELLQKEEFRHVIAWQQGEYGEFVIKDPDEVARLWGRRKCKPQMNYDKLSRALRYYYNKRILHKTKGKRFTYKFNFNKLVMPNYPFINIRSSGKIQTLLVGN
In a few lines: as §1

The target of a further assay is ETV6 (Homo sapiens, UniProt P41212 1-452). In a few lines:
as §1

For another assay, the target named is T7, ERF (Homo sapiens, UniProt P50548 1-548).
T7 sequence: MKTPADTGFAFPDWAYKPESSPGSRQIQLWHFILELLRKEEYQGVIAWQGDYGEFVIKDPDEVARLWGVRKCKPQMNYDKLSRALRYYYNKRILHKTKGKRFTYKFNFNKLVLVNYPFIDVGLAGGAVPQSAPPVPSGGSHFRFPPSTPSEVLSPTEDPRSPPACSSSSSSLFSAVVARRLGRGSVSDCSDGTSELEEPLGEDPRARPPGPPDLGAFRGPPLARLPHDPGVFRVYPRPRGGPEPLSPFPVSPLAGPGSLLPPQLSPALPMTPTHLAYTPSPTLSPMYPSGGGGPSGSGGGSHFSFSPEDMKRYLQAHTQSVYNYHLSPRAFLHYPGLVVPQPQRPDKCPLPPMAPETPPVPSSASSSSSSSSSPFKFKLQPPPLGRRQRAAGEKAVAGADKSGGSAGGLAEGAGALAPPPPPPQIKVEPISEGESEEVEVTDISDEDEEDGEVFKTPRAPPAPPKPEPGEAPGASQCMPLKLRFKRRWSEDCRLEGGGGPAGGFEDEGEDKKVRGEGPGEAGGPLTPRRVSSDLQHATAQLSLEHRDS
In a few lines: as §1

Chain of ETV6 (P41212 whole entry): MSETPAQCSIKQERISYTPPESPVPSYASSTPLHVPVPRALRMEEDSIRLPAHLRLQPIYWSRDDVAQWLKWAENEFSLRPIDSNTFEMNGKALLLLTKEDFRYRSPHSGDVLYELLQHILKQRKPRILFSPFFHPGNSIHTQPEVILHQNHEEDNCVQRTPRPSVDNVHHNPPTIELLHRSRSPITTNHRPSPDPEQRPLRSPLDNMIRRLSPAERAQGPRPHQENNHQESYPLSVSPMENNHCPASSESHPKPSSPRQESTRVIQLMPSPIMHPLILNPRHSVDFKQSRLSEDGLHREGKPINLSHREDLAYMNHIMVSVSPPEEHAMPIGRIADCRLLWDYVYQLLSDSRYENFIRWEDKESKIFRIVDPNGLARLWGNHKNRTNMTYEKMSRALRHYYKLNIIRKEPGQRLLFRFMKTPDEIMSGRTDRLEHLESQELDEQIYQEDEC

On to GTTAAT, for which the binding signal was 1.11 fold enrichment (6-mer frequency, TF over GST control) in the assay with ETV3L; 1.08 fold enrichment (6-mer frequency, TF over GST control) with ETS2; 1.09 fold enrichment (6-mer frequency, TF over GST control) in the assay with SPDEF; 1.07 fold enrichment (6-mer frequency, TF over GST control) with ETV7; 1.1 fold enrichment (6-mer frequency, TF over GST control) with ELF5; 1.1 fold enrichment (6-mer frequency, TF over GST control) with ETV3. For the same sequence, in the assay with ETV6, the binding signal is 1.06 fold enrichment (6-mer frequency, TF over GST control).
Regarding AAAGCC, the binding signal with ERF was 1.01 fold enrichment (6-mer frequency, TF over GST control); with ETV3, 1.05 fold enrichment (6-mer frequency, TF over GST control); in the assay with ETV6 it was 1.01 fold enrichment (6-mer frequency, TF over GST control).
With AATCGA, the binding signal in the assay with ETV3L is 1.04 fold enrichment (6-mer frequency, TF over GST control); with ETV7, 1.08 fold enrichment (6-mer frequency, TF over GST control); with ETV3, 1.07 fold enrichment (6-mer frequency, TF over GST control); with ETV6, 1.01 fold enrichment (6-mer frequency, TF over GST control).
For CAGATT, the binding signal with ETS2 is 1.02 fold enrichment (6-mer frequency, TF over GST control); in the assay with ETV3, 1.03 fold enrichment (6-mer frequency, TF over GST control); with ETV6, 1.02 fold enrichment (6-mer frequency, TF over GST control).
Consider GCAATG, for which the binding signal with ERF is 1.02 fold enrichment (6-mer frequency, TF over GST control); in the assay with ETV7 it was 1.14 fold enrichment (6-mer frequency, TF over GST control); with ETV3, 1.03 fold enrichment (6-mer frequency, TF over GST control); with ETV6 it was 1.12 fold enrichment (6-mer frequency, TF over GST control).
For the sequence TCAACG, the binding signal in the assay with ETV3L was 1.07 fold enrichment (6-mer frequency, TF over GST control); with ETS2, 1.13 fold enrichment (6-mer frequency, TF over GST control); with SPDEF, 1.05 fold enrichment (6-mer frequency, TF over GST control); with ETV7, 1 fold enrichment (6-mer frequency, TF over GST control); with ETV3, 1.14 fold enrichment (6-mer frequency, TF over GST control).
Take AATGGA: the binding signal with ETV3L is 1.08 fold enrichment (6-mer frequency, TF over GST control); in the assay with ETS2, 1.09 fold enrichment (6-mer frequency, TF over GST control); in the assay with ETV7, 1.03 fold enrichment (6-mer frequency, TF over GST control); with ETV6, 1.12 fold enrichment (6-mer frequency, TF over GST control).
For GTATCA, the binding signal with ETV3L was 1.09 fold enrichment (6-mer frequency, TF over GST control); with ETS2 it was 1.05 fold enrichment (6-mer frequency, TF over GST control); with SPDEF, 1.08 fold enrichment (6-mer frequency, TF over GST control); with ETV7 it was 1.04 fold enrichment (6-mer frequency, TF over GST control); in the assay with ELF5, 1.03 fold enrichment (6-mer frequency, TF over GST control); in the assay with ETV3 it was 1.09 fold enrichment (6-mer frequency, TF over GST control). The binding signal with ETV6 is 1.01 fold enrichment (6-mer frequency, TF over GST control).
In the case of TGGATT, the binding signal with ETV3L was 1.05 fold enrichment (6-mer frequency, TF over GST control); in the assay with ETS2, 1.03 fold enrichment (6-mer frequency, TF over GST control); with ETV7 it was 1.04 fold enrichment (6-mer frequency, TF over GST control); in the assay with ETV6 it was 1.02 fold enrichment (6-mer frequency, TF over GST control).
In the case of TGCCCT, the binding signal with ETV3L was 1.11 fold enrichment (6-mer frequency, TF over GST control); with ETS2, 1.21 fold enrichment (6-mer frequency, TF over GST control); with SPDEF it was 1.15 fold enrichment (6-mer frequency, TF over GST control); with ETV7, 1.08 fold enrichment (6-mer frequency, TF over GST control); in the assay with ELF5 it was 1 fold enrichment (6-mer frequency, TF over GST control); with ETV3, 1.1 fold enrichment (6-mer frequency, TF over GST control). Besides, the binding signal with ETV6 was 1.15 fold enrichment (6-mer frequency, TF over GST control).
Turning to ATCAGC, the binding signal with ETS2 is 1.09 fold enrichment (6-mer frequency, TF over GST control); with ETV6, 1.01 fold enrichment (6-mer frequency, TF over GST control).
As to CACGCG, the binding signal with ETV3L is 1.22 fold enrichment (6-mer frequency, TF over GST control); with ETS2 it was 1.13 fold enrichment (6-mer frequency, TF over GST control); with SPDEF, 1.23 fold enrichment (6-mer frequency, TF over GST control); with ETV7, 1.13 fold enrichment (6-mer frequency, TF over GST control); in the assay with ELF5 it was 1.17 fold enrichment (6-mer frequency, TF over GST control); with ETV3, 1.09 fold enrichment (6-mer frequency, TF over GST control). In addition, in the assay with ETV6, the binding signal was 1.18 fold enrichment (6-mer frequency, TF over GST control).
With GAAAGA, the binding signal with ETV3L is 1.03 fold enrichment (6-mer frequency, TF over GST control); with ETS2, 1.02 fold enrichment (6-mer frequency, TF over GST control); with ETV7, 1.1 fold enrichment (6-mer frequency, TF over GST control); with ETV3, 1.01 fold enrichment (6-mer frequency, TF over GST control); in the assay with ETV6 it was 1.09 fold enrichment (6-mer frequency, TF over GST control).
For CATAAA, in the assay with ETV3L, the binding signal is 1.06 fold enrichment (6-mer frequency, TF over GST control).
AAATCG: the binding signal in the assay with ETV3L was 1.09 fold enrichment (6-mer frequency, TF over GST control); with ETV7 it was 1.08 fold enrichment (6-mer frequency, TF over GST control); in the assay with ETV3 it was 1.03 fold enrichment (6-mer frequency, TF over GST control); with ETV6, 1.05 fold enrichment (6-mer frequency, TF over GST control).
For the sequence CCTGGG, the binding signal with ETV3L is 1.22 fold enrichment (6-mer frequency, TF over GST control); with ETS2, 1.14 fold enrichment (6-mer frequency, TF over GST control); in the assay with SPDEF, 1.11 fold enrichment (6-mer frequency, TF over GST control); with ETV7, 1.39 fold enrichment (6-mer frequency, TF over GST control); with ELF5, 1.17 fold enrichment (6-mer frequency, TF over GST control); in the assay with ETV3, 1.08 fold enrichment (6-mer frequency, TF over GST control). Also, the binding signal with ETV6 is 1.1 fold enrichment (6-mer frequency, TF over GST control).
